Measurements as given in ChEMBL document CHEMBL4513216, “Probing the Open Global Health Chemical Diversity Library for Multistage-Active Starting Points for Next-Generation Antimalarials” (ACS Infect Dis, 2020).
About 8,600 (12%) of roughly 69,000 compounds showed an effect of 50% or more. The list comes from a sample in which strong results are over-represented; it also holds similar structures and randomly drawn compounds.

Test system: Plasmodium berghei
Experiment: Screen against P. berghei liver stage (PbLuc), transformed with Luciferase, at 10uM
Assay type: functional, HepG2
Conditions: tested at 10 uM

Row | SMILES | INHIBITION
1 | CN(C)C(=O)CC1CC2(CCN(CC3CC3)CC2)c2cc(F)ccc21 (centres undefined) | 35.3%
2 | COCCN1CCC2(CCN(c3ncccn3)CC2)C1=O | 34.6%
3 | CO[C@@H]1CN(c2ccccc2)S(=O)(=O)[C@@]12CCN(S(C)(=O)=O)C2 | 39.6%
4 | Cc1cc(CN2CCC3(CC2)CC(Nc2ncccn2)CO3)nn1C (centres undefined) | -0.813%
5 | COCCNC(=O)c1sccc1N(C)S(=O)(=O)c1ccc(Cl)cc1 | 51.6%
6 | Cc1cc(N2CCCCC2)nc(N(CCO)CCO)c1C#N | 31.8%
7 | O=C(c1ncccn1)N1C[C@H]2CCC[C@@]2(COCc2ccncc2)C1 | -15.8%
8 | CC(C)c1nc(CN2CCCC2c2cnn(C)c2)cs1 (centres undefined) | 19.4%
9 | CN1CCC(N(C)C(=O)c2cnn(-c3ccccc3Br)c2N)CC1 | 27.3%
10 | CC(=O)NCCC(=O)Nc1sccc1C(=O)C(C)(C)C | 48.9%
11 | CC(C)C(=O)Nc1cccc(OCC(=O)NCc2ccccc2F)c1 | 40.6%
12 | CC(=O)N1CCCN(C(=O)c2ccc(=O)n(C)c2)c2ccccc21 | 62.6%
13 | CCNc1ncc(C(=O)NCCCc2ccncc2)cn1 | 19.4%
14 | OCCN1CCOC2(CCCN(c3cccc(F)c3)C2)C1 (centres undefined) | 43.8%
15 | Cc1cnn(CC(C)Nc2cnc3ccccc3n2)c1 (centres undefined) | -26.8%
16 | Cc1noc(-c2ccc(N(C)Cc3cccnc3)nc2)n1 | 28.7%
17 | Cc1ccc(C2CSCCN2C(=O)c2ccncc2)cc1 (centres undefined) | -2.39%
18 | COCCn1cc2c(n1)C(CNCc1ccc(F)cc1)OCC2 (centres undefined) | 13.5%
19 | CN(C)CCCC(=O)N1C[C@@H]2CC[C@H]1CN(Cc1ccccc1)C2 | 11.2%
20 | Cc1cn2c(n1)C(CNCC1=Cc3ccccc3OC1)CCC2 (centres undefined) | 88.5%
21 | COc1ccc(F)c(CN2CCCC3(CCN(C4CCOCC4)C3)C2)c1 (centres undefined) | 77.8%
22 | CN(Cc1nnc2n1CCC2)S(=O)(=O)c1cc(Br)ccc1Br | 30.9%

Row | SMILES | INHIBITION
23 | CC(NCc1cccc(Cl)c1)c1ccc(OCC(=O)NC2CC2)cc1 (centres undefined) | 13.3%
24 | COc1ccccc1N1CCC(CNCc2cccc(O)c2)C1 (centres undefined) | 37.5%
25 | COc1cc(C)ccc1OCC(=O)NS(=O)(=O)c1cccnc1 | -16%
26 | Cn1cccc1C(=O)N1CCC2(CC1)CN(c1ccsc1)C(=O)CO2 | 71.9%
27 | O=S1(=O)COCCN1Cc1ccc(F)c(C(F)(F)F)c1 | 19.4%
28 | CS(=O)(=O)NCc1cncc2c1CCN(C(=O)N1CCCC1)C2 | 37.2%
29 | O=C1NCCN1C1CCCN(Cc2coc(-c3ccc(F)cc3)n2)C1 (centres undefined) | 75.2%
30 | CN(Cc1cccc(O)c1)C(=O)Nc1cccnc1N1CCCC1 | 33.3%
31 | CCOc1ccc(C#N)cc1NCc1cc(C)on1 | 51.7%
32 | COc1ccc(-c2cc(N)ccn2)c(OC)c1OC | 61.5%
33 | c1csc(N2CCCN(c3ncnc4sccc34)CC2)n1 | 66.8%
34 | CC(C)N1CCc2c(CNC(=O)c3nccn3C)cncc2C1 | 24%
35 | O=C(NCC1COC2(CCOCC2)O1)c1csc(-c2cccc(Cl)c2)n1 (centres undefined) | 15.5%
36 | Cn1nc2c(cc1=O)CN(Cc1nc(-c3ccco3)no1)CC2 | -7.31%
37 | CC(C)CC(=O)NS(=O)(=O)c1ccc2c(c1)OCCCO2 | -7.81%
38 | OCC(CO)Nc1nc(C(F)F)nc2ccccc12 | 51.9%
39 | O=C(Nc1ccc(Cl)cn1)c1cncc(C2CCNCC2)n1 | -10.4%
40 | COCc1nc(C(=O)N2CCCC2c2ccncc2)cs1 (centres undefined) | 29.7%
41 | CCc1n[nH]c(C2CN(C(=O)Cn3ccccc3=O)CCO2)n1 (centres undefined) | 53%
42 | CC(CCN(C)C)NC(=O)c1cccc(C(F)(F)F)c1F (centres undefined) | 66.5%
43 | CCN(CC)Cc1ccc(C(=O)N2CCCC2Cn2cccn2)cc1 (centres undefined) | 56.85%
44 | CN(Cc1nnc(C2CC2)n1C)C1CCN(CCc2cccs2)C1 (centres undefined) | -39.9%

Row | SMILES | INHIBITION
45 | Cc1c(F)cccc1S(=O)(=O)N(C)CC(C)O (centres undefined) | -37.6%
46 | Cc1nc(C)n(CC2CCCN(CCCc3ccccc3)C2)n1 (centres undefined) | 44.3%
47 | Cc1nc(CN2CCCC(CCc3ccccc3C)C2)c[nH]1 (centres undefined) | 47.6%
48 | C[C@@H]1CN(C(=O)c2ccccc2F)C[C@]12CCN(CCN(C)C)C2=O | 11.2%
49 | Cc1cc(C(=O)NCc2ccnc(N3CCOCC3)c2)c(C)s1 | 4.65%
50 | CNC(=O)c1n[nH]c2c1C(c1cccc3[nH]ccc13)CC(=O)N2 (centres undefined) | 24.4%
51 | COc1ccc(CCNC(=O)NCc2cccc(C(N)=O)c2)cc1OC | 37.4%
52 | Cc1cs/c(=N\C(=O)c2c3c(nc4onc(C)c24)CCC3)[nH]1 | 24.1%
53 | CSc1cccc(CN2CCC(CCC(=O)Nc3ccccc3)CC2)c1 | 47.7%
54 | O=C(O)Cn1ccc2c(Cl)cccc21 | 19.3%
55 | O=C(c1cnc(NCc2cccnc2)c(Cl)c1)N1CCCCC1 | 56.3%
56 | CCc1nc(C)c(C(=O)N2C[C@@H]3CC[C@H]2CN(S(=O)(=O)N(C)C)C3)s1 | 40.7%
57 | O=S(=O)(C1CC1)N1C[C@@H]2CN(Cc3cccs3)CCO[C@@H]2C1 | 34.3%
58 | COC(=O)CCCC(=O)N1CCC(CO)(CCc2ccccc2)CC1 | 30.7%
59 | Cc1nc(NC(=O)C(C)n2ncc(Br)c2C)sc1C (centres undefined) | 21.5%
60 | CC(NC(=O)N1CCC[C@H]1CO)c1noc(-c2ccccc2)n1 (some centres undefined) | 8.38%
61 | CCS(=O)(=O)N1Cc2ccccc2CC1C(=O)OCc1cc(C)no1 (centres undefined) | 60.2%
62 | Cc1nc(CN2CCCC2Cn2cncn2)nc2ccccc12 (centres undefined) | 5.7%
63 | Cc1[nH]c2nc(CNc3cccc(Cl)c3)nn2c(=O)c1C | -10.7%
64 | CCN1CC(=O)NCC12CCN(C(=O)c1ccco1)C2 (centres undefined) | 1.34%
65 | CCCN1C[C@@H]2CC[C@H]1CN(C(=O)c1ccc(N(C)CCO)cc1)C2 | 43.9%
66 | CN(C)S(=O)(=O)N1C[C@H]2CCC[C@@]2(COCc2cccnc2)C1 | -136%

Row | SMILES | INHIBITION
67 | COCc1nc(C(=O)N2CCCC(n3cccn3)C2)cs1 (centres undefined) | 17.8%
68 | C[C@@H]1CN(C(=O)C2CCS(=O)(=O)CC2)C[C@]1(C)O | -7.81%
69 | COCC1COCCC12CCN(C(=O)CC1Cc3ccccc3C1)CC2 (centres undefined) | 23.6%
70 | Cc1nc(C)c(C(=O)N2CCCC(n3ccnc3C)C2)s1 (centres undefined) | 21.7%
71 | COc1ccc2c(c1)OC1(CCN(Cc3ccccc3C)CC1)CC2=O | 5.56%
72 | CN(C)c1ccc(CNC(=O)NCCc2ccccn2)cn1 | -22.9%
73 | CC(=O)N1CCCC(C(=O)N2CCN(Cc3cc(C)on3)CC2)C1 (centres undefined) | 71.2%
74 | O=C(c1cnccn1)N1CC[C@H]2C[C@@H](c3ccncn3)O[C@@H]2C1 | 29.9%
75 | CC(CO)CN(Cc1ccccc1)C(=O)c1csc(CN(C)C)n1 (centres undefined) | 13.7%
76 | COc1cccc(OC2CN(C(=O)CCn3cnc4ccccc43)C2)c1 | 70%
77 | CN(CC(=O)NS(=O)(=O)c1ccc(F)cc1)Cc1ccccc1 | 50%
78 | CCN1CCC(NC(=O)CNC(C)Cn2cccn2)CC1 (centres undefined) | 88.6%
79 | Cc1ccc(-c2nc(C(=O)N3CCN(C(=O)N(C)C)CC3)cs2)c(C)c1 | -4.865%
80 | COc1ccc(F)cc1S(=O)(=O)N1CCN(CCn2ccnc2)CC1 | 18.2%
81 | COCCCNC(=O)Nc1cccc2c1CCN(S(C)(=O)=O)C2 | 17.5%
82 | CCCN1CCN(C(=O)Nc2ccccc2Cl)[C@H]2CS(=O)(=O)C[C@H]21 | -32.9%
83 | O=C1[C@@H]2CC[C@@H](CN(Cc3nnc(C4CC4)o3)C2)N1Cc1cscn1 | -28.4%
84 | CC(NCCCc1cnn(C)c1)c1ccc(Br)s1 (centres undefined) | 45.7%
85 | O=C(NCc1ccc(Cl)cc1)C1CCCN(c2ccc3nncn3n2)C1 (centres undefined) | 15.7%
86 | Cc1noc(CCCNC(=O)N2CCc3ccccc3C2CO)n1 (centres undefined) | 14.4%
87 | Cc1nc(CN2C(=O)C[C@@H]3[C@@H]2CCN3S(=O)(=O)C2CC2)cs1 | -64.1%
88 | COCC(C)NC(=O)c1sccc1-n1cnnn1 (centres undefined) | 36.5%

Row | SMILES | INHIBITION
89 | Cc1ccc(N2CCCC(NCc3ccc(Cl)o3)C2)nn1 (centres undefined) | -12.1%
90 | CN(C)C(=O)C1OC2(CCN(C(=O)c3ccoc3)CC2)c2ccccc21 (centres undefined) | 22.2%
91 | CC(C)c1nc(CN2CCOC(Cn3cccn3)C2)no1 (centres undefined) | -38.7%
92 | Cc1n[nH]c(C)c1CN(C)C(C(=O)O)c1c(F)cccc1OC(C)C (centres undefined) | 40.6%
93 | Cc1nc2ccc(C(=O)N(CCC#N)CCC#N)cc2nc1C | -37.4%
94 | CC(=O)N1C[C@H]2CC[C@@H](C1)N(S(=O)(=O)c1cc(F)ccc1C)C2 | -18.1%
95 | Cc1c(C2SCC(=O)Nc3c2c(O)nn3C(C)C)cnn1C (centres undefined) | 13.1%
96 | O=C(Cc1csc(-c2ccccc2)n1)N[C@@H](C(=O)O)c1ccccc1 | -3.11%
97 | Cc1cc(C)n(-c2nc(C(=O)NCCN3CCC(C)CC3)cs2)n1 | 61%
98 | Cc1ccc(F)c(C(=O)Nc2c(C(N)=O)n[nH]c2C)c1 | -18.3%
99 | COc1ccc(CN2C[C@H](OCC3CCOCC3)[C@H]3COC[C@H]32)cc1 | 41.8%
100 | Cc1nc(CN2C[C@@H](CN3CCOCC3)[C@@H](CO)C2)c2ccccn12 | 63.7%
101 | COc1cc(C(=O)N2CCCC(n3cncn3)C2)ccc1C (centres undefined) | -16%
102 | c1cnc(-c2nn3c(CN4CCCCCC4)nnc3s2)cn1 | 21.7%
103 | Cc1nc(C(C)C)sc1C(=O)NCCSc1ccccn1 | -71.3%
104 | COCC(=O)N1CCN(C(=O)Cc2cccs2)[C@H]2CS(=O)(=O)C[C@H]21 | -6.11%
105 | CCc1[nH]nc(NC(=O)c2cc[nH]n2)c1C | 0.342%
106 | COC(=O)c1cccc(S(=O)(=O)NC(=O)COC2CCCCC2)c1 | 38.8%
107 | CN1CCN(Cc2ccc(-c3ccc(C(N)=O)cc3)nc2)CC1 | 24.2%
108 | O=C(Cc1cccc(O)c1)N1CCCC(O)(CN2CCOCC2)CC1 (centres undefined) | 6.26%
109 | COCCN(Cc1ccoc1)C(=O)c1c(F)cccc1F | -6.42%
